Results on seven compounds are retold here after PubChem BioAssay.

Activity calls are given as the source filed them.

Test [1] concerns Plasmodium falciparum Sir2 (PF13_0152, Sir2A). Description: Plasmodium falciparum Sir2A binding compounds – biochemical, small-molecule microarray, 635 nm fluorescence, primary screen (AID 1098).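 Note: score merges spot fluorescence intensity with its signal-to-noise ratio.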 The note with it: fluorescence 635 nm, higher = more signal.
The nature of test [2]: probe aDKK1 binding to arrayed compounds – biochemical, biotinylated probe, 635/667 nm fluorescence, primary screen (AID 1099).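 Note: score merges 667nm spot fluorescence with signal to noise across triplicate slides.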 The note with it: small-molecule microarray, higher = more signal.
Test [3] can be described thus: probe aCHRDL2 binding to arrayed compounds – biochemical, biotinylated probe, 635/667 nm fluorescence, primary screen (AID 1100). The note with it: small-molecule microarray, higher = more signal.
Test [4] can be described thus: change in splice reporter luminescence, either direction, cell-based, HEK293, spliceosome inhibition project, primary screen (AID 1101).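 Note: HEK293 cells carrying a splicing-competent luciferase reporter gene; test concentration not given here.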 The note with it: HEK293 splicing luciferase reporter, 24 h, higher = more signal, called active from +8 up or from −8 down. On the technique in general: In a reporter assay the amount or activity of a reporter protein is the signal.

The target of test [5] is Fibroblast growth factor 10 (Homo sapiens) (UniProt O15520). Description: compounds binding fibroblast growth factor 10 – biochemical, small-molecule microarray, 635 nm fluorescence, primary screen (AID 1102). The note with it: FGF10 binding, fluorescence 635 nm, higher = more signal.
The subject of test [6] is glycogen synthase kinase-3 (GSK3A per assay name; protocol says GSK3B). Description: compounds binding glycogen synthase kinase-3 – biochemical, small-molecule microarray, 635 nm fluorescence, GSK3A, primary screen (AID 1103). Note: the record names both GSK3A and GSK3B. The note with it: fluorescence 635 nm, higher = more signal.
Test [7] addresses Epidermal growth factor receptor (Homo sapiens) (UniProt P00533). Description: compounds binding epidermal growth factor receptor – biochemical, small-molecule microarray, 635 nm fluorescence, primary screen (AID 1104).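 Note: score merges 667 nm emission intensity with spot signal to noise over triplicate slides.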 The note with it: EGFR binding, higher = more signal.
The target in test [8] is Follistatin-related protein 3 (Homo sapiens) (UniProt O95633). Description: compounds binding follistatin-related protein 3 – biochemical, small-molecule microarray, 635 nm fluorescence, primary screen (AID 1105).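 Note: score merges emission near 667 nm and signal to noise per printed spot across three slides.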 The note with it: FSTL3 binding, higher = more signal.
For test [9], the target named is Dickkopf-related protein 1 (Homo sapiens) (UniProt O94907). Description: small molecules binding DKK1 protein – biochemical, small-molecule microarray, 635 nm fluorescence scan, primary screen (AID 1106).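 Note: score merges emission near 667 nm with signal to noise over three replicate slides.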 The note with it: higher = more signal.
Test [10] relates to Inhibin beta A chain (activin A). Description: small molecules binding activin A – biochemical, small-molecule microarray, 635 nm fluorescence scan, primary screen (AID 1107).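 Note: mouse activin A protein probed at 4.33 µg/mL on printed slides; score merges bound-protein fluorescence near 667 nm with spot signal-to-noise.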 The note with it: INHBA, higher = more signal.
Test [11] deals with Human papillomavirus type 1a protein E7 (residues 44-93). Description: small molecules binding HPV E7 44-93 – biochemical, small-molecule microarray, residues 44-93, 635 nm fluorescence, primary screen (AID 1108).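 Note: E7 fragment applied at 1 µg/mL in TBST for 1 h at 4 C; score combines spot fluorescence with its signal to noise ratio.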 The note with it: fluorescence 635 nm, higher = more signal.
The nature of test [12]: hepatitis C replication reporter changes, two-sided – Huh7 cells, luciferase reporter, HCV replication inhibitor project, primary screen (AID 1109).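 Note: huh7 hepatoma cells harbouring a luciferase neomycin HCV replicon reporter; luciferase luminescence as measure of HCV replicon replication; test concentration not given here.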 The note with it: Huh7 HCV replicon luciferase reporter, 48 h; higher = more signal.
The target in test [13] is Left-right determination factor 2 (Homo sapiens) (UniProt O00292). Description: small molecules binding LEFTY2 protein – biochemical, small-molecule microarray, 635 nm fluorescence scan, primary screen (AID 1110). The note with it: higher = more signal.
For test [14], the target named is Calmodulin-1 (Homo sapiens) (UniProt P0DP23). Description: small molecules binding calmodulin-1 with EGTA – biochemical, small-molecule microarray, Cy5-labelled CALM1, profiling panel (AID 1111).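 Note: labelled calmodulin applied in Tris saline Tween buffer holding calcium plus EGTA and DTT.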 The note with it: Cy5-CALM1 binding fluorescence, higher = more signal.
Test [15] shares this target. Description: small molecules binding Ca-loaded calmodulin-1 – biochemical, small-molecule microarray, Cy5-labelled CALM1, plus calcium, artefact control for SMM control-protein annotation, profiling panel (AID 1112).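 Note: score merges spot fluorescence with signal to noise from triplicate slides.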 The note with it: Cy5-CALM1 binding fluorescence, higher = more signal.
Test [16] in a line: probe aWnt5a binding to arrayed compounds – biochemical, biotinylated probe, 635/667 nm fluorescence, primary screen (AID 1113).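 Note: score merges 667 nm fluorescence intensity with signal-to-noise per printed feature.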 The note with it: small-molecule microarray, higher = more signal.
The nature of test [17]: probe aShh binding to arrayed compounds – biochemical, biotinylated probe, 635/667 nm fluorescence, primary screen (AID 1114).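 Note: probe is biotin-labelled aShh protein from a stem cell growth factor screen; measures binding of labelled protein to compounds printed on the slide; score merges feature fluorescence at 667 nm with signal-to-noise.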 The note with it: small-molecule microarray, higher = more signal.
Test [18] in a line: probe aNog binding to arrayed compounds – biochemical, biotinylated probe, 635/667 nm fluorescence, primary screen (AID 1115).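 Note: probe is biotinylated aNog protein used at 0.15 µg/mL for 1 h at 4 C; z-score combines 667 nm fluorescence of each spot with its signal to noise.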 The note with it: small-molecule microarray, higher = more signal.
Test [19] deals with Torsin-1A-interacting protein 1 (Homo sapiens) (UniProt Q5JTV8). Description: compound microarray binding of lysate hLAP1 – cell lysate, small-molecule microarray, COS7 lysate, 635/667 nm fluorescence, primary screen (AID 1116). The note with it: 635 nm fluorescence, higher = more signal.
The target of test [20] is Alpha-bungarotoxin (Bungarus multicinctus) (UniProt P60615). Description: compounds binding labelled alpha-BTX control protein – biochemical, small-molecule microarray, Alexa647 label, 635/667 nm fluorescence, artefact control for SMM control protein annotation, profiling panel (AID 1117). The note with it: alpha-BTX-A647 binding fluorescence, higher = more signal.
Chain of Alpha-bungarotoxin (Bungarus multicinctus) (P60615 whole entry, looked up): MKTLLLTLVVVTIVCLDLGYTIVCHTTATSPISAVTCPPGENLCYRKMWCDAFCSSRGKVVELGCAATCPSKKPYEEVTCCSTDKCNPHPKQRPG

Chain of Fibroblast growth factor 10 (Homo sapiens) (O15520 whole entry, looked up): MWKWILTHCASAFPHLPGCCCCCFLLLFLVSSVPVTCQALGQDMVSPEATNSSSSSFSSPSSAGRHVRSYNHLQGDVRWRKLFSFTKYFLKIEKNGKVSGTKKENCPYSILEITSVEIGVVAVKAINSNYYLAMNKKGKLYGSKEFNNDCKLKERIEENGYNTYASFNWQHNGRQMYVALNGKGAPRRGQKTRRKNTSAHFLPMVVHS
Chain of Epidermal growth factor receptor (Homo sapiens) (P00533 whole entry, looked up): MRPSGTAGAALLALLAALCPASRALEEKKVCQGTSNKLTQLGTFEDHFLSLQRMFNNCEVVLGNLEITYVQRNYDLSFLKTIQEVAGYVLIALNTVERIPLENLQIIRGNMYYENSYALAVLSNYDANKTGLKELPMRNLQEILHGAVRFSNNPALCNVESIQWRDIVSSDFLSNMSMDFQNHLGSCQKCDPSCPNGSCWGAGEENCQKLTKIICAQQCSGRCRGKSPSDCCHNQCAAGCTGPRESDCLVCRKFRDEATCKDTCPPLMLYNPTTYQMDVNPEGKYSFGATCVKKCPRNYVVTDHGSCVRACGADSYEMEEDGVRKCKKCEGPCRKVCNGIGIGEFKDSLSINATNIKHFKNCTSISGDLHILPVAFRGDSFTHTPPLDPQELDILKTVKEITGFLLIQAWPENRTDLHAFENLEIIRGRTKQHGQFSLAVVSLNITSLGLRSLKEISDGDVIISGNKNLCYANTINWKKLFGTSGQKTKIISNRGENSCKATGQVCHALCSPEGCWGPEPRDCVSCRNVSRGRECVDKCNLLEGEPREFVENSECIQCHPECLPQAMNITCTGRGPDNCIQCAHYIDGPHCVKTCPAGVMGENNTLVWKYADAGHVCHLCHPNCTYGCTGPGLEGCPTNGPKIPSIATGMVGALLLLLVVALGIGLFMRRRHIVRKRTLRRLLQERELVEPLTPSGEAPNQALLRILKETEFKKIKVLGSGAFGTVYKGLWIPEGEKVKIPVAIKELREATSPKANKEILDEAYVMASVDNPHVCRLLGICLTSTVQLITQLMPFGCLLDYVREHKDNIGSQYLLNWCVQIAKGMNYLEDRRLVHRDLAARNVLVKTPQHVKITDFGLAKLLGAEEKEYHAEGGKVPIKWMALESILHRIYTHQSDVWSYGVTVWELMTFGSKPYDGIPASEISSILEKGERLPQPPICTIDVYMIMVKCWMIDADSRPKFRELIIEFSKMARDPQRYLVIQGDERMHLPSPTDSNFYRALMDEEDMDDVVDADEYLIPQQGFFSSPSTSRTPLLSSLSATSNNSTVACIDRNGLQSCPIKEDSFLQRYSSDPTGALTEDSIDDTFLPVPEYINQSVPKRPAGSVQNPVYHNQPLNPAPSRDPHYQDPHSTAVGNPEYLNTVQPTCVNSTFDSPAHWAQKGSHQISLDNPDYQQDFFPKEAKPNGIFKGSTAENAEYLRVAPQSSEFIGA
Chain of Left-right determination factor 2 (Homo sapiens) (O00292 whole entry, looked up): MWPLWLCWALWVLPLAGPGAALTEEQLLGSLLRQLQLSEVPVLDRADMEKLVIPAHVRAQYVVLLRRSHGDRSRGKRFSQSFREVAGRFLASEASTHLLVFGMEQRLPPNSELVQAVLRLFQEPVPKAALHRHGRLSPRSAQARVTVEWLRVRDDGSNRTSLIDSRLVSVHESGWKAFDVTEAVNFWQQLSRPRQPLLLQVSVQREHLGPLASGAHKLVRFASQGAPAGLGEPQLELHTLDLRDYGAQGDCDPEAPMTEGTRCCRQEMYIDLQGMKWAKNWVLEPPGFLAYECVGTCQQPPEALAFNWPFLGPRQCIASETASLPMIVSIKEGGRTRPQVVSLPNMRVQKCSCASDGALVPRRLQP
Chain of Follistatin-related protein 3 (Homo sapiens) (O95633 whole entry, looked up): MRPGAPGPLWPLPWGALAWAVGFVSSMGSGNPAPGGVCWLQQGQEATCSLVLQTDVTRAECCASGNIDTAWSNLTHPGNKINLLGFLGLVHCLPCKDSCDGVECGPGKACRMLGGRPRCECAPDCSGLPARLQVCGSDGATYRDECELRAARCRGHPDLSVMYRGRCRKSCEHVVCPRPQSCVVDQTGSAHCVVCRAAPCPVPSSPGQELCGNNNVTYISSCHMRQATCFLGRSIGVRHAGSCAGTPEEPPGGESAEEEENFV
Chain of Torsin-1A-interacting protein 1 (Homo sapiens) (Q5JTV8 whole entry, looked up): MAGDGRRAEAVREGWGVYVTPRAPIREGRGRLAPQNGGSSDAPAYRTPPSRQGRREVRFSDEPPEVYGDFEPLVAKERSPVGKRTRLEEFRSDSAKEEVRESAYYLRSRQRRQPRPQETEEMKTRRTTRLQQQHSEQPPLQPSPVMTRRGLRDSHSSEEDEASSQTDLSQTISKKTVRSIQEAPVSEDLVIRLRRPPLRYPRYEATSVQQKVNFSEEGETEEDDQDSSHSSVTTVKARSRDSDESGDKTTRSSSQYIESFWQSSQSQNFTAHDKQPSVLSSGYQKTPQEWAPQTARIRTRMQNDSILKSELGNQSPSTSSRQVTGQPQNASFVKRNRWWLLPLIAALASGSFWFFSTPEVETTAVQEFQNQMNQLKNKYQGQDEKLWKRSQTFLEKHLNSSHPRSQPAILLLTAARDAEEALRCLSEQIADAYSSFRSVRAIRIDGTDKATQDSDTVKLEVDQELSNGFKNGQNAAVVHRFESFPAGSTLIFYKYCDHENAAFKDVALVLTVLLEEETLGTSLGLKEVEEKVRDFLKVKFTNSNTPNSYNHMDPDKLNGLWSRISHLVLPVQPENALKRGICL
Chain of Dickkopf-related protein 1 (Homo sapiens) (O94907 whole entry, looked up): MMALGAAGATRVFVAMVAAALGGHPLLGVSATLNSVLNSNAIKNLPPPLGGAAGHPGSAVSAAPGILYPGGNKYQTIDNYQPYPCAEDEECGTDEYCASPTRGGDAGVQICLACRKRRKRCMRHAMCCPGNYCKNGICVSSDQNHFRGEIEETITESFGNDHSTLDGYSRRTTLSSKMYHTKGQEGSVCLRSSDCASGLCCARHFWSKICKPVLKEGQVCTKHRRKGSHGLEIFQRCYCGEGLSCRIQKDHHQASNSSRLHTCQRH

As to `CC1(C)C(=O)C(c2ccccc2)=C2CN3C(=O)N(CCc4ccccc4)C(=O)C3(Cc3ccc(F)cc3)C=C21` (stereo not given), the composite z-score in test [1] is 0.251; in test [2] it was 1.19; in [3], 1.24; in test [5], -0.236; in [6] it was -0.556; in [7], -0.554. Also, the composite z-score was -0.0423 in [8]; -1.11 in test [9]; 0.958 in test [10]; 0.754 in [11]; -1.24 in test [13]; 1.11 in test [14]. The composite z-score was found to be 0.725 in test [15]; 0.317 in test [16]; 0.717 in test [17]; 1.8 in test [18]; 0.551 in [19]; 0.273 in test [20]. Also, the z-score in [4] is -0.274 (inactive); in test [12], -1.47.

Take `COc1ccc(C(O)C2C=CC3C(=O)N(c4ccccc4)C(=O)C3N2Nc2ccccc2)cc1` (stereo not given): the composite z-score in test [1] is 0.97; in [2], -0.0903; in [3] it was 0.637; in [5] it was 1.31; in test [6], 0.592; in [7] it was 0.199. The composite z-score in test [8] is 1.37; in test [9], -0.0198; in test [10] it was 1.04; in test [11], 1.39; in test [13] it was -0.13; in [14], 0.553. Moreover, the composite z-score in test [15] was 0.147; in test [16], 0.0102; in test [17], -0.0243; in test [18] it was 0.36; in [19] it was 0.272; in test [20], 2.13. Also, the results for the z-score in [4] and in test [12] were 1.68 (inactive) and -0.454, respectively.

Regarding `CO[C@H]1O[C@H](CO)[C@@H](OC(=O)c2ccc(Br)cc2)[C@@H]2OC(=O)[C@H](Cc3ccccc3)C/C=C/C[C@@H](Cc3ccccc3)C(=O)O[C@@H]12`, the composite z-score in [1] is 1.14; in [2], -0.407; in test [3], 0.0962; in [5], 0.583; in test [6], 0.186; in test [7] it was 0.287. Besides, the composite z-score in test [8] was 0.435; in test [9], 0.214; in [10], 1.24; in [11] it was 0.79; in test [13], 0.109; in test [14] it was 0.575. Besides, the composite z-score in test [15] was -0.662; in test [16], -0.275; in test [17], -0.23; in test [18] it was -0.542; in [19], 0.706; in [20], 0.142. The figures for the z-score in test [4] and in test [12] were -0.511 (inactive) and -3.01, respectively.

Turning to `COC(=O)C(CC#Cc1ccc2c(c1)[C@]1(C(=O)N2)[C@H](c2ccc(O)cc2)N2[C@H](c3ccccc3)[C@H](c3ccccc3)OC(=O)[C@H]2[C@@H]1C(=O)N1CCCCCCC1)C(=O)OC`, the composite z-score was determined as 1.48 in [1]; 2.23 in [2]; 1.22 in test [3]; 0.869 in test [5]; 1.32 in [6]; 0.765 in test [7]. Also, the composite z-score in [8] stood at 1.54; in test [9], 1.22; in test [10], 1.77; in test [11], 1.36; in test [13], 0.65; in test [14], 2.75. For the same compound, the composite z-score in test [15] was found to be 1.64; in test [16], 0.593; in test [17] it was 1.03; in [18], 2.58; in test [19], 3.87; in [20], 2.18. For the same compound, the values for the z-score in test [4] and in [12] were -0.83 (inactive) and -1.69, respectively.

For the compound `COCC1C2CC[C@H]3C(OCc4ccc(OC)cc4)OC[C@]4(C)[C@H]3C2=C(CN4C(=O)OC(C)(C)C)[C@H](C)C1COC` (stereo not given in full), the composite z-score was found to be 0.852 in test [1]; 0.319 in [2]; 0.482 in test [3]; 1.11 in test [5]; 1.32 in [6]; 0.418 in test [7]. The composite z-score in test [8] was 1.16; in test [9] it was 0.207; in test [10], 0.752; in test [11], 1.4; in [13], 0.366; in [14], 2.47. Also, the composite z-score in test [15] was 0.671; in test [16], -0.0134; in [17] it was 0.0898; in test [18], -0.373; in [19], 0.782; in [20] it was 1.14. Moreover, the results for the z-score in [4] and in test [12] were -1.98 (inactive) and -0.733, respectively.

As to `COc1cc2c(cc1O)C(c1cccs1)N(Cc1sc3ccccc3c1Cl)CC2` (stereo not given), the composite z-score in [1] is 1.33; in test [2], 0.525; in test [3], 0.179; in test [5], 1.46; in test [6], 1.36; in [7], 0.495. Besides, the composite z-score in [8] came to 1.41; in [9] it was 0.726; in test [10], 0.816; in test [11], 1.48; in test [13] it was 0.659; in test [14] it was 1.66. For the same compound, the composite z-score in test [15] was 0.334; in [16], -0.0345; in test [17] it was 0.199; in test [18], 0.593; in test [19] it was 1.33; in [20], 1.87. For the same compound, the z-score in [4] is -0.861 (inactive); in [12], -1.7.

With `COc1cc(NN2C(C(O)c3cc(OC)c(OC)c(OC)c3)C=CC3C(=O)N(c4ccccc4)C(=O)C32)cc(OC)c1OC` (stereo not given), the composite z-score is 0.815 in test [1]; 0.981 in [2]; 0.561 in [3]; 1.26 in test [5]; 1.3 in [6]; 0.165 in [7]. For the same compound, the composite z-score in [8] turned out to be 1.1; in test [9] it was 0.101; in test [10], 0.759; in test [11], 1.41; in test [13], 0.307; in test [14] it was 2.02. Besides, the composite z-score was 0.986 in test [15]; 0.145 in test [16]; -0.0193 in test [17]; 0.756 in [18]; 1.56 in [19]; 2.35 in test [20]. The z-score was 0.269 (inactive) in test [4] and -1.54 in [12].
